37 molecules from the supplement of paper PMC9801561 can be followed below.

± gives the standard deviation of the averaged measurements.

In experiment [1] the test system is Escherichia coli Nissle 1917. Description: area under OmniLog respiration curve over 48 h (OmniLog units x h); higher = more growth / nutrient utilisation; extreme values may be limits of the assay. To be noted: incubation: 48 h, 37 °C.
In experiment [2] the test system is Escherichia coli Nissle 1917. Briefly: DuctApe activity index of respiration/growth curve (0 no growth to 9 maximum) (index 0-9); higher = more growth / nutrient utilisation, active = 3 or more; extreme values may be limits of the assay. To be noted: incubation: 48 h, 37 °C.
Setting [3] is: nutrient role: sole phosphorus source (pyruvate carbon).
Where [4] appears, read: nutrient role: C-Source, carbohydrate.
The mark [5] stands for this setting: nutrient role: sole nitrogen source (pyruvate carbon).
[6] abbreviates: nutrient role: N-Source, inorganic.
Where [7] appears, read: nutrient role: C-Source, carboxylic acid.
Setting [8] is: nutrient role: sole sulfur source (pyruvate carbon).
Where [9] appears, read: nutrient role: C-Source, amino acid.
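For DuctApe activity index of respiration/growth curve (0 no growth to 9 maximum) in this document: biolog PM4 phosphorus and sulfur plates, tetrazolium violet dye reduction read in the OmniLog every 15 min, kinetic curves scored by DuctApe, each plate run in triplicate.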

For the molecule `Nc1nc2c(ncn2[C@@H]2O[C@H](CO)[C@@H](OP(=O)(O)O)[C@H]2O)c(=O)[nH]1` [Guanosine 3`-Monophosphate], the “area under OmniLog respiration curve” value in experiment [1] (setting [3]) came to 9730 ± 510. For the same molecule, in experiment [2] (setting [3]), the DuctApe activity index was 9 (active).
For `OCC(O)C(O)C(O)CO` (centres undefined) [Adonitol], the “area under OmniLog respiration curve” value in experiment [1] (setting [4]) was determined as 2610 ± 350. Further, in experiment [2] (setting [4]), the DuctApe activity index was 5 (active).
On to `OC[C@H](O)C(O)[C@@H](O)CO` [L-Arabitol], for which the “area under OmniLog respiration curve” value in experiment [1] (setting [4]) is 4.72. For the same molecule, the DuctApe activity index in experiment [2] (setting [4]) was 0 (inactive).
Consider `C[C@H](N)C(=O)N[C@@H](CCC(=O)O)C(=O)O`, for which the “area under OmniLog respiration curve” value in experiment [1] (setting [5]) is 8550 ± 1300. Further, the DuctApe activity index in experiment [2] (setting [5]) is 8.33 (active).
On to `O=C(CO)[C@@H](O)[C@H](O)[C@H](O)CO[C@H]1O[C@H](CO)[C@@H](O)[C@H](O)[C@H]1O` [Palatinose], for which, in experiment [1] (setting [4]), the “area under OmniLog respiration curve” value worked out at 174 ± 160. Besides, the DuctApe activity index in experiment [2] (setting [4]) was 0 (inactive).
For `NC(Cc1ccc(OP(=O)(O)O)cc1)C(=O)O` (stereo in doubt) [O-Phospho-D-Tyrosine], the “area under OmniLog respiration curve” value in experiment [1] (setting [3]) was 9640 ± 360. For the same molecule, the DuctApe activity index in experiment [2] (setting [3]) is 9 (active).
With `NCC(=O)N[C@@H](CCC(N)=O)C(=O)O`, the “area under OmniLog respiration curve” value in experiment [1] (setting [5]) was determined as 8900 ± 1400. For the same molecule, the DuctApe activity index in experiment [2] (setting [5]) is 8.67 (active).
As to `O=C(O)C(CO)OP(=O)(O)O` [D-2-Phospho-Glyceric acid], the “area under OmniLog respiration curve” value in experiment [1] (setting [3]) was 9640 ± 700. For the same molecule, the DuctApe activity index in experiment [2] (setting [3]) is 9 (active).
In the case of `C[C@H](N)C(=O)N[C@H](C(=O)O)[C@@H](C)O`, the “area under OmniLog respiration curve” value in experiment [1] (setting [5]) came out at 7530 ± 1100. The DuctApe activity index in experiment [2] (setting [5]) is 8 (active).
`O=c1[nH]c(=O)c2nc[nH]c2[nH]1` [Xanthine]: in experiment [1] (setting [5]), the “area under OmniLog respiration curve” value worked out at 2650 ± 1100. In experiment [2] (setting [5]), the DuctApe activity index was 4 (active).
On to `N` [Ammonia], for which the “area under OmniLog respiration curve” value in experiment [1] (setting [6]) is 8190 ± 1000. In experiment [2] (setting [6]), the DuctApe activity index is 8.33 (active).
As to `C=C(CC(=O)O)C(=O)O` [Itaconic acid], in experiment [1] (setting [7]), the “area under OmniLog respiration curve” value came out at 4.72. Besides, in experiment [2] (setting [7]), the DuctApe activity index was 0 (inactive).
Consider `CS(=O)(=O)CC[C@H](N)C(=O)O` [L-Methionine Sulfone], for which the “area under OmniLog respiration curve” value in experiment [1] (setting [8]) stood at 31.6 ± 21. Further, the DuctApe activity index in experiment [2] (setting [8]) was 0 (inactive).
In the case of `O=C(O)C(O)C(O)C(=O)O` (centres undefined) [m-Tartaric acid], in experiment [1] (setting [7]), the “area under OmniLog respiration curve” value came to 4.72. In addition, in experiment [2] (setting [7]), the DuctApe activity index is 0 (inactive).
In the case of `C[N+](C)(C)CCOP(=O)(O)O` [Phosphoryl Choline], the “area under OmniLog respiration curve” value in experiment [1] (setting [3]) worked out at 8840 ± 430. The DuctApe activity index in experiment [2] (setting [3]) was 8.67 (active).
Turning to `NC(N)=S` [Thiourea], in experiment [1] (setting [8]), the “area under OmniLog respiration curve” value worked out at 4830 ± 410. The DuctApe activity index in experiment [2] (setting [8]) is 6.33 (active).
With `O=C[C@H](O)[C@@H](O)[C@H](O)[C@H](O)CO[C@@H]1O[C@H](CO)[C@@H](O)[C@H](O)[C@H]1O` [Gentiobiose], the “area under OmniLog respiration curve” value in experiment [1] (setting [4]) was found to be 475 ± 820. For the same molecule, the DuctApe activity index in experiment [2] (setting [4]) is 1 (inactive).
For the molecule `OC[C@H]1OC(O)[C@@H](O)[C@@H](O)[C@@H]1O` (stereo partly drawn) [D-Mannose], the “area under OmniLog respiration curve” value in experiment [1] (setting [4]) was 8430 ± 440. In experiment [2] (setting [4]), the DuctApe activity index is 8 (active).
As for `C[C@H](O)[C@@H](N)C(=O)O` [D-Threonine], the “area under OmniLog respiration curve” value in experiment [1] (setting [9]) stood at 291 ± 470. Further, in experiment [2] (setting [9]), the DuctApe activity index is 0.667 (inactive).
Consider `CCCC(=O)C(=O)O` [a-Keto-Valeric acid], for which the “area under OmniLog respiration curve” value in experiment [1] (setting [7]) came out at 4.72. In experiment [2] (setting [7]), the DuctApe activity index was 0 (inactive).
For `NC(=O)NCCC[C@H](N)C(=O)O` [L-Citrulline], the “area under OmniLog respiration curve” value in experiment [1] (setting [5]) stood at 1240 ± 540. Besides, the DuctApe activity index in experiment [2] (setting [5]) is 2.33 (inactive).
As for `O=C(O)[C@H](O)[C@@H](O)C(=O)O` [L-Tartaric acid], in experiment [1] (setting [7]), the “area under OmniLog respiration curve” value was determined as 34 ± 28. In experiment [2] (setting [7]), the DuctApe activity index is 0 (inactive).
In the case of `O=C(O)COP(=O)(O)O` [Phospho-Glycolic acid], the “area under OmniLog respiration curve” value in experiment [1] (setting [3]) amounted to 9060 ± 940. Further, the DuctApe activity index in experiment [2] (setting [3]) is 8.67 (active).
As for `O=C(O)[C@@H](O)[C@@H](O)[C@H](O)[C@@H](O)C(=O)O` [D-Saccharic acid], the “area under OmniLog respiration curve” value in experiment [1] (setting [7]) was 9150 ± 780. Moreover, the DuctApe activity index in experiment [2] (setting [7]) is 8.67 (active).
With `O=C(CO)[C@@H](O[C@H]1O[C@H](CO)[C@@H](O)[C@H](O)[C@H]1O)[C@H](O)[C@H](O)CO` [Turanose], the “area under OmniLog respiration curve” value in experiment [1] (setting [4]) was 532 ± 350. In experiment [2] (setting [4]), the DuctApe activity index is 0.333 (inactive).
Consider `Nc1nc2c(ncn2[C@@H]2O[C@H](CO)[C@@H](O)[C@H]2OP(=O)(O)O)c(=O)[nH]1` [Guanosine 2`-Monophosphate], for which the “area under OmniLog respiration curve” value in experiment [1] (setting [3]) was 9820 ± 820. The DuctApe activity index in experiment [2] (setting [3]) was 9 (active).
For `C[S+]([O-])CC[C@H](N)C(=O)O` (stereo partly drawn) [L-Methionine Sulfoxide], the “area under OmniLog respiration curve” value in experiment [1] (setting [8]) was determined as 5350 ± 130. In addition, in experiment [2] (setting [8]), the DuctApe activity index is 7 (active).
`Nc1nc2[nH]cnc2c(=O)[nH]1` [Guanine]: the “area under OmniLog respiration curve” value in experiment [1] (setting [5]) worked out at 27.5 ± 39. The DuctApe activity index in experiment [2] (setting [5]) is 0 (inactive).
With `OC[C@@H](O)[C@@H](O)CO` [i-Erythritol], the “area under OmniLog respiration curve” value in experiment [1] (setting [4]) was found to be 4.72. In experiment [2] (setting [4]), the DuctApe activity index was 0 (inactive).
Turning to `O=C(O)[C@H](O)[C@@H](O)[C@H](O)[C@H](O)COP(=O)(O)O` [6-Phospho-Gluconic acid], the “area under OmniLog respiration curve” value in experiment [1] (setting [3]) was 9360 ± 510. Also, the DuctApe activity index in experiment [2] (setting [3]) was 9 (active).
In the case of `O=C(O)C[C@@H](O)C(=O)O` [D-Malic acid], in experiment [1] (setting [7]), the “area under OmniLog respiration curve” value was determined as 3920 ± 860. In addition, in experiment [2] (setting [7]), the DuctApe activity index was 5.33 (active).
`CC(O)(CC(=O)O)C(=O)O` (centres undefined) [Citramalic acid]: the “area under OmniLog respiration curve” value in experiment [1] (setting [7]) worked out at 4.72. The DuctApe activity index in experiment [2] (setting [7]) is 0 (inactive).
Turning to `OC[C@@H](O)[C@@H](O)[C@H](O)[C@@H](O)CO` [D-Sorbitol], the “area under OmniLog respiration curve” value in experiment [1] (setting [4]) was found to be 8340 ± 910. Moreover, the DuctApe activity index in experiment [2] (setting [4]) was 8.33 (active).
As for `NCCO` [Ethanolamine], the “area under OmniLog respiration curve” value in experiment [1] (setting [5]) came to 27.4 ± 39. Besides, in experiment [2] (setting [5]), the DuctApe activity index was 0 (inactive).
In the case of `OCC1(O)OC[C@@H](O)[C@@H](O)[C@H]1O` (stereo partly drawn) [D-Psicose], the “area under OmniLog respiration curve” value in experiment [1] (setting [4]) amounted to 3500 ± 700. Moreover, the DuctApe activity index in experiment [2] (setting [4]) is 4 (active).
In the case of `O=P(O)(O)O[C@H]1O[C@H](CO)[C@@H](O)[C@H](O)[C@@H]1O` [D-Mannose-1-Phosphate], the “area under OmniLog respiration curve” value in experiment [1] (setting [3]) is 9100 ± 340. Also, in experiment [2] (setting [3]), the DuctApe activity index is 9 (active).
With `O=c1ccn([C@@H]2O[C@H](CO)[C@@H](O)[C@H]2OP(=O)(O)O)c(=O)[nH]1` [Uridine 2`-Monophosphate], in experiment [1] (setting [3]), the “area under OmniLog respiration curve” value was determined as 6560 ± 4400. In addition, in experiment [2] (setting [3]), the DuctApe activity index is 7 (active).
